CF NFkB block: blocks PAF-induced NF-kB reporter in cystic fibrosis cells. actives 0.86% (n = 360,000). KKLEB NF-kB-GFP reporter, GFP fluorescence overnight. inhibition, % at 5 µM. AID 588850;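 active = at least 50% inhibition at 5 µM, scaled per plate between neutral and stimulator controls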;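 also: PAF is a Pseudomonas aeruginosa culture filtrate used as stimulus; plate controls were PAF-stimulated DMSO wells for no effect and unstimulated DMSO wells for full effect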
Shn3 3UTR inh: Schnurri-3 reporter inhibition in Clone20 osteoblasts; Clone20 osteoblast Shn3 3'UTR firefly luciferase, 24 h; inhibition, % at 12.5 µM; actives 0.52% (n = 360,000); AID 588674;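 active = mean inhibition of at least 75% with every replicate also reaching 75%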;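 also: 0% = median of neutral control wells and 100% = pilot-screen positive control compound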
Peg3 promoter: Peg3 promoter activity inhibition; actives 1.7% (n = 360,000); HeLa PEG-Prom luciferase reporter, luminescence, overnight; inhibition, % at 20 µM;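 active = inhibition of at least 50% at 20 µM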
HIF-2a inh: inhibitors of HIF-2a. 786-0 RCC cells HIF-2a reporter, luciferase luminescence, overnight. inhibition, % at 18.8 µM. actives 0.72% (n = 360,000);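 active = inhibition of the luminescence signal of 40% or more relative to plate controls, in a single-dose primary screen at 18.75 µM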
KKLEB cytotox: counter-screen for CF NF-kB inhibitors: cytotoxicity | KKLEB CF airway cells viability, ATPlite luminescence, overnight; active compounds read low; cells stimulated with P. aeruginosa culture filtrate | activity change (cytotoxicity), % at 5 µM | actives 0.36% (n = 360,000) | AID 602141;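 active = corrected activity change at or below -50% at 5 µM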
TRPM1 prom inh: inhibitors of MITF-driven TRPM1 promoter in melanoma cells; inhibition, % at 12.5 µM; actives 0.83% (n = 330,000); SK-MEL-5 TRPM1 promoter luciferase, 24 h;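 active = mean inhibition across replicates of 60% or more, whatever share of single replicates reaches that level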
* marks the source's active call; other numbers are inactive results; . = no result given; ! = repeats disagree. Compounds with a hit are over-represented: about 2.8% of the library has one in this group of screens.

SMILES | CF NFkB block | Shn3 3UTR inh | Peg3 promoter | HIF-2a inh | KKLEB cytotox | TRPM1 prom inh
CCCCC1C(=O)CC[C@H]2[C@@H]1CC(=O)[C@@H]2C/C=C\CCCC(=O)O (stereo not given in full) | 19.6 | -7.2 | -9.9 | 3.6 | -100.5* | -13.2
COc1cc(Cl)c(NC2=CC(=O)C(=O)c3ccccc32)c(OC)c1 | 82.8* | 19.0 | 16.4 | 37.5 | -44.0 | 95.9*
OC(CNC1CCCCC1)CON=C1CCSc2c(Cl)cccc21 (stereo not given) | 31.8 | 4.0 | 95.6* | -13.6 | -21.8 | .
COc1ccccc1-c1ccc2c(c1)C(C)(Cc1cc(Cl)ccc1C(F)(F)F)C(=O)N2 (stereo not given) | 10.8 | 37.9 | 78.5* | -8.7 | -0.1 | .
CN(C(=O)c1cncc(Br)c1)C1C2CC3CC(C2)CC1C3 (stereo not given) | 7.9 | -10.5 | -21.0 | -45.3 | 0.5 | -16.5
COc1ccc(CCNC(=O)c2nnn(-c3ccc4c(c3)OCCO4)c2N)cc1OC | 9.1 | 47.4 | -132.3 | 51.2* | -3.4 | 40.5
CC(=O)Nc1nc(C)c(-c2csc(Nc3ccc(O)cc3)n2)s1 | 78.1* | 41.6 | 36.5 | 0.4 | -17.2 | 46.1
COc1ccc(Cc2nnc(N/N=C/c3ccc(O)cc3)[nH]c2=O)cc1OC | 23.4 | 88.2* | 59.5* | -2.7 | -18.9 | 59.1
COc1ccccc1CO/N=C/NC(=O)c1c(OC)ccnc1Oc1ccc(F)cc1 | -19.9 | 8.5 | 12.2 | 24.2 | -2.0 | 4.5
CCc1nnc(NC(=O)CCC(=O)NC2CCCc3ccccc32)s1 (stereo not given) | -3.5 | 0.2 | 3.0 | 11.2 | 1.8 | 8.3
O=C(Nc1cccc(Cl)c1)Nc1ccnc(-c2cccnc2)n1 | -107.2 | -56.4 | 78.0* | -73.4 | 9.5 | 2.5
CN1C(=O)N(C)C(c2cccc([N+](=O)[O-])c2)C2=C1CCCC2=O (stereo not given) | -1.5 | 9.1 | 13.2 | 4.6 | -1.0 | -18.9
CCOc1ccc(OCC(=O)N(CCC2=CCCCC2)c2c(N)n(Cc3ccccc3)c(=O)[nH]c2=O)cc1 | 71.8* | 81.7 | 82.7* | 4.1 | -61.5* | 76.8*
CCCCCCC[C@@H](C/C=C/CCC(=O)N(C)C/C(=C/Cl)C/C(=C\C(=O)N1C[C@H](O)CC1=O)OC)OC | 27.0 | 60.6 | 7.3 | -5.6 | -7.1 | 11.3
Cc1oc(=O)c(NC(=O)c2ccccc2)cc1C(N)=O | 5.0 | -4.9 | 2.5 | 3.7 | -2.8 | 5.9
Cc1nc(NC(=O)c2ccccc2)sc1-c1csc(Nc2ccc(C(=O)O)cc2)n1 | 66.1* | -25.3 | -53.4 | -136.0 | -4.2 | -29.4
Cc1ccc(C(=O)c2cc([N+](=O)[O-])ccc2N2CCOCC2)cc1 | 29.9 | -21.4 | 51.9* | 6.6 | -18.2 | -9.1
NCCNc1ccc([N+](=O)[O-])c(Sc2nc3ccccc3[nH]2)c1 | 5.6 | -54.5 | 21.7 | 27.5 | 8.4 | -4.2
O=C1Nc2cc(C(=O)NCCN3CCCCCC3)ccc2S/C1=C/c1ccccc1F | 4.3 | 0.2 | 99.2* | -10.7 | -9.1 | .
CC12CCC(=O)CC1CCC1C2CCC2(C)C1CCC2(O)C(=O)CO (stereo not given) | -53.8 | -1.5 | -37.5 | 1.3 | 13.3 | -4.4
C[C@H](CO)N1C[C@H](C)[C@@H](CN(C)Cc2ccc(Oc3ccccc3)cc2)Oc2c(NS(=O)(=O)c3cn(C)cn3)cccc2C1=O | -8.3 | -2.4 | -17.2 | 4.6 | 9.9 | 0.1
COc1cc(C(=O)Oc2c(OC)cc(C(=S)N3CCOCC3)cc2OC)cc(OC)c1OC | 4.8 | -12.0 | 15.9 | 19.5 | 0.3 | 19.5
C/C(CC(=O)Nc1cccc(Br)c1)=N\NC(=O)c1ccc(O)cc1O | 5.5 | 1.0 | 2.5 | 16.8 | 3.1 | -1.9
O=C(c1ccco1)N1CCN(C2CC(=O)N(c3ccc(F)c(Cl)c3)C2=O)CC1 (stereo not given) | -8.0 | 6.7 | 5.9 | 18.9 | 12.5 | 4.4
N=c1c2c(n(Cc3ccc(Cl)c(Cl)c3)c3c1CCC3)CCCC2 | 38.2 | 78.6 | 39.3 | 24.7 | -17.4 | 70.7*
SMILES | CF NFkB block | Shn3 3UTR inh | Peg3 promoter | HIF-2a inh | KKLEB cytotox | TRPM1 prom inh
CC(C)CCCCCCNC(=S)Nc1ccc(S(=O)(=O)N2CCOCC2)cc1 | 51.7* | 67.9 | 61.6* | 9.5 | -26.1 | 0.5
CC1(C)C(=O)Nc2ccccc2N1C(=O)COC(=O)COc1ccc(C#N)cc1 | -23.1 | -5.6 | 11.1 | 10.8 | 31.5 | 5.5
O=S(=O)(c1cccc2ccccc12)N1CCC2CC1c1cc(Cl)ccc12 (stereo not given) | 11.8 | 15.3 | 3.2 | 4.2 | 4.8 | 8.8
COc1ccc(NC(=O)C2CC2(Cl)Cl)cc1S(=O)(=O)N1CCCCC1 (stereo not given) | 16.5 | 1.0 | 7.5 | 22.3 | 21.5 | .
C=CCN=C(NC#N)SCC(=O)c1cccc(OC)c1 | 60.9* | -93.0 | -171.7 | -178.1 | -19.9 | -70.4
COC(=O)c1ccc([N+](=O)[O-])cc1N1C(=O)C2C3CCC(C3)C2C1=O (stereo not given) | -1.0 | -9.8 | 4.3 | 17.2 | 2.0 | -1.0
Nc1nc2n(n1)C(=O)CC(c1ccccc1)N2 (stereo not given) | 6.7 | -3.2 | 8.8 | 13.0 | -10.2 | 16.0
CC(C)C[C@H]1CN([C@@H](CC(C)C)CN2CCC[C@@H]2CN2C(=S)NC[C@@H]2Cc2ccc(O)cc2)C(=S)N1CC1CCCCC1 | 64.9* | 4.8 | 94.6* | -11.6 | -54.8* | .
COc1cc2c(c(OC)c1OC)-c1ccc(OC)c(=O)cc1C(NC(C)=O)CC2 (stereo not given) | 41.9 | -37.2 | -13.6 | 24.6 | -25.5 | 66.5*
CC(C)c1cccc(C(C)C)c1NC(=O)c1ccc(-c2cc(Cl)ccc2Cl)o1 | 9.2 | 10.3 | -9.9 | 9.3 | 3.9 | .
CC[C@@H]1[C@H]2CCCC(=O)N3CC[C@@H](C[C@@H]1Nc1ccccc1)[C@@H]23 | 18.1 | -33.8 | -7.3 | -2.1 | -5.3 | -3.2
CCNC(=S)NNC(=O)c1cc(-c2ccc(OCC)cc2)nc2ccccc12 | -5.2 | 8.1 | -28.5 | -15.1 | -51.4* | 22.2
Cc1cc(C=C2C(=O)c3ccccc3C2=O)c(C)n1-c1ccc(C(=O)O)cc1 | 0.3 | -5.5 | 10.8 | 6.9 | -14.1 | 1.1
CCOc1cc(CNC(C)(C)CO)cc(Br)c1OCc1ccc(Cl)cc1Cl | 20.6 | 34.2 | 58.0* | -25.5 | -13.9 | -5.0
O=c1oc(Cl)c(Cl)c2ccccc12 | 17.1 | 66.0 | 48.1 | 0.6 | -4.9 | 89.8*
COc1ccccc1NC(=O)Nc1ccccc1N1CCOCC1 | -6.6 | -19.5 | 3.6 | -39.7 | 6.8 | 0.8
COc1cccc(-c2nn(C)c3sc(C(=O)N4CCOCC4)cc23)c1 | -24.2 | 4.2 | 1.6 | -3.8 | -7.2 | .
O=C(Cc1ccccc1)N/N=C/c1ccc([N+](=O)[O-])s1 | 0.3 | 23.6 | -54.9 | -105.4 | 7.3 | 67.6*
Oc1ccc(C[C@H]2CN([C@@H](Cc3ccccc3)CN3CCCC3CN3C(=S)NC[C@@H]3Cc3ccccc3)C(=S)N2CCc2ccccc2)cc1 (stereo not given in full) | . | . | . | -3.5 | . | .

Compound activity (PubChem)
